Growth data for seven compounds are collected here from PubChem BioAssay (NCI).

Some test systems named below: DU-145 prostate; K-562 leukemia; MALME-3M melanoma; MDA-MB-231 breast; RXF 393 renal; SF-268 CNS; SF-295 CNS; SF-539 CNS; UACC-257 melanoma; M14 melanoma; HCT-15 colon; HT29 colon; SNB-75 CNS; SNB-19 CNS; U251 CNS; PC-3 prostate; SK-MEL-5 melanoma; UACC-62 melanoma; LOX IMVI melanoma; SK-MEL-28 melanoma.
Common to all, as to experiment: NCI-60 one-dose screen, 48 h (100 = growth as untreated, 0 = no growth, -100 = all killed)
Common to all, as to conditions: 10 µM unless noted

Structures are written as SMILES. The panel holds about 83,000 compounds, 20% with a hit somewhere; the sample as a whole holds those more often.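 Note: values are percent growth. 100 is the growth of untreated cells, values between 100 and 0 indicate rising inhibition; between -100 and 0 indicates cell death.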 Unmarked numbers belong to inactive results. Calls of active or inactive are those of the source. How the source made its calls: active means growth percent below 10; inactive means the rest.

Consider `N=C(N)c1ccc(-c2ccc(-c3cc(Cl)cc(Cl)c3)s2)nc1`, for which the growth was 1.39% (active) with DU-145 prostate; -4.72% (active) in the experiment with K-562 leukemia; 78.6% in the experiment with MALME-3M melanoma; 61.1% in the experiment with MDA-MB-231 breast; 90.3% in the experiment with RXF 393 renal; 88.4% in the experiment with SF-268 CNS. For the same compound, the growth in the experiment on SF-295 CNS is 57.1%; in the experiment with SF-539 CNS, 57.2%; in the experiment on UACC-257 melanoma it was 106%; with M14 melanoma, 79.5%; with HCT-15 colon it was -7.35% (active); in the experiment on HT29 colon it was 13.2%. In addition, the growth with SNB-75 CNS was 105%; with SNB-19 CNS, 64.5%; in the experiment with U251 CNS it was -36.1% (active); with PC-3 prostate, 71.3%; in the experiment with SK-MEL-5 melanoma, 94%; in the experiment with UACC-62 melanoma, 95.2%. In addition, the growth in the experiment on LOX IMVI melanoma is -75.6% (active); in the experiment on SK-MEL-28 melanoma, 108%.

On to `COc1cc2c(cc1OCCCCN1CCN(C(=S)SCCC(C#N)(c3ccccc3)c3ccccc3)CC1)N=C[C@@H]1CCCN1C2=O`, for which the growth was -96.7% (active) with DU-145 prostate; -34.3% (active) in the experiment on K-562 leukemia; -79.4% (active) in the experiment on MALME-3M melanoma; -23.7% (active) in the experiment with MDA-MB-231 breast; -83.7% (active) in the experiment with RXF 393 renal; -69.9% (active) in the experiment with SF-268 CNS. The growth was -8.56% (active) in the experiment with SF-295 CNS; -91.3% (active) in the experiment on SF-539 CNS; -11.1% (active) in the experiment with UACC-257 melanoma; -29.5% (active) with M14 melanoma; -55.5% (active) in the experiment on HCT-15 colon; -65.6% (active) in the experiment with HT29 colon. For the same compound, the growth with SNB-75 CNS is -82.3% (active); with SNB-19 CNS, -14.5% (active); in the experiment with U251 CNS, -81.9% (active); in the experiment with PC-3 prostate, -16.1% (active); with SK-MEL-5 melanoma it was -98.3% (active); with UACC-62 melanoma it was -22.7% (active). In addition, the results for the growth with LOX IMVI melanoma and in the experiment on SK-MEL-28 melanoma were -83.2% (active) and -70.2% (active), respectively.

For `CCCCNC(=O)Oc1ccc(/C(=C(/C)Cc2ccc(OC)cc2)c2ccc(OCCN3CCCCCC3)cc2)cc1`, the growth in the experiment on DU-145 prostate is 91.6%; in the experiment with K-562 leukemia, 10.3%; in the experiment with MALME-3M melanoma it was 99.5%; in the experiment with MDA-MB-231 breast, 81.5%; in the experiment with RXF 393 renal it was 75.1%; with SF-268 CNS, 83.5%. Besides, the growth in the experiment with SF-295 CNS is 92.2%; with SF-539 CNS, 95.4%; in the experiment on UACC-257 melanoma, 94.4%; in the experiment with M14 melanoma, 91.1%; in the experiment with HCT-15 colon it was 27.8%; in the experiment on HT29 colon, 3.69% (active). The growth is 79.2% in the experiment with SNB-75 CNS; 85.8% in the experiment on SNB-19 CNS; 62.5% in the experiment on U251 CNS; 65.5% in the experiment on PC-3 prostate; 82.7% with SK-MEL-5 melanoma; 79.1% in the experiment with UACC-62 melanoma. The growth with LOX IMVI melanoma was 14%; in the experiment with SK-MEL-28 melanoma, 95%.

`COc1cnc2c(c1)C(=O)c1c-2n(CCCCl)c(=O)c2ccncc12`: the growth is 76% with DU-145 prostate; 38.7% in the experiment on K-562 leukemia; 103% in the experiment with MALME-3M melanoma; 81.4% in the experiment on MDA-MB-231 breast; 81% in the experiment with RXF 393 renal; 57.6% in the experiment on SF-268 CNS. The growth with SF-295 CNS was 36.6%; in the experiment with SF-539 CNS, 56.1%; in the experiment with UACC-257 melanoma it was 70%; with M14 melanoma, 67.5%; with HCT-15 colon, 75.5%; in the experiment with HT29 colon, 49.5%. Further, the growth is 55.6% with SNB-75 CNS; 55.4% in the experiment on SNB-19 CNS; 33.6% with U251 CNS; 54% in the experiment with PC-3 prostate; 34.3% with SK-MEL-5 melanoma; 23.7% with UACC-62 melanoma. The growth is 33.8% in the experiment with LOX IMVI melanoma and 99.3% in the experiment on SK-MEL-28 melanoma.

As to `COc1cccc(/C=C/C(=O)c2cc3c(N)c(C(=O)Nc4cccc5ccccc45)sc3nc2C)c1`, the growth with DU-145 prostate was 7.62% (active); with K-562 leukemia, 10.4%; in the experiment with MALME-3M melanoma, 33.5%; in the experiment on MDA-MB-231 breast, -3.88% (active); with RXF 393 renal, -31.6% (active); in the experiment on SF-268 CNS, 15.3%. The growth in the experiment with SF-295 CNS was 15.5%; in the experiment on SF-539 CNS it was -67.3% (active); in the experiment with UACC-257 melanoma, 61.7%; with M14 melanoma, 2.46% (active); in the experiment with HCT-15 colon it was -23.1% (active); in the experiment on HT29 colon, -11.2% (active). Moreover, the growth with SNB-75 CNS was -16.4% (active); with SNB-19 CNS, -18.8% (active); in the experiment with U251 CNS, -11.4% (active); in the experiment on PC-3 prostate, 27.7%; with SK-MEL-5 melanoma it was -19.7% (active); in the experiment with UACC-62 melanoma it was -18.3% (active). In addition, the figures for the growth with LOX IMVI melanoma and with SK-MEL-28 melanoma were -66.8% (active) and 39.2%, respectively.

In the case of `Cn1c2c(c3ccc(Cl)c(Cl)c31)C(C#N)C(C)(C)NC2=O` (stereo not given), the growth was 106% in the experiment with DU-145 prostate; 74.5% in the experiment with K-562 leukemia; 90.4% with MALME-3M melanoma; 81.1% with MDA-MB-231 breast; 76.4% in the experiment on RXF 393 renal; 99.6% in the experiment on SF-268 CNS. Moreover, the growth is 76.1% with SF-295 CNS; 86.2% in the experiment with SF-539 CNS; 77.4% in the experiment with UACC-257 melanoma; 90.3% in the experiment on M14 melanoma; 96.1% in the experiment on HCT-15 colon; 88.5% in the experiment on HT29 colon. Moreover, the growth with SNB-75 CNS was 76.6%; with SNB-19 CNS, 91.8%; in the experiment on U251 CNS, 91.1%; with PC-3 prostate, 95.1%; in the experiment on SK-MEL-5 melanoma, 5.3% (active); with UACC-62 melanoma, 66.6%. In addition, the growth was 84.4% in the experiment on LOX IMVI melanoma and 105% with SK-MEL-28 melanoma.

Regarding `N#C/C(=C\c1cn(Cc2ccccc2)c2ccccc12)C(=O)Nc1ncc(Cc2ccccc2Cl)s1`, the growth was 24.3% in the experiment on DU-145 prostate; 26.2% in the experiment on K-562 leukemia; -7.28% (active) with MALME-3M melanoma; 19.8% in the experiment with MDA-MB-231 breast; 40.8% with RXF 393 renal; 64.1% in the experiment with SF-268 CNS. Further, the growth in the experiment on SF-295 CNS was 8.89% (active); in the experiment with SF-539 CNS, 13.5%; in the experiment with UACC-257 melanoma it was -38.2% (active); in the experiment with M14 melanoma, 38.9%; with HCT-15 colon it was 35.7%; in the experiment on HT29 colon it was 28.2%. Moreover, the growth with SNB-75 CNS is -12.7% (active); in the experiment with SNB-19 CNS, 72.4%; in the experiment on U251 CNS, -9.08% (active); in the experiment on PC-3 prostate it was 40.6%; with SK-MEL-5 melanoma, 57.6%; in the experiment on UACC-62 melanoma, -40.4% (active). Also, the growth in the experiment on LOX IMVI melanoma was 24.7%; with SK-MEL-28 melanoma, 29.9%.
